Test results from PubChem BioAssay (EPA / NIEHS).
Calls of active or inactive are those of the source. Rule for the calls: active = hit-call score of the fitted dose curve at least 0.9, where 1 is the maximum; inactive = score below 0.9.

read-out: Vascular endothelial growth factor receptor 2 (Homo sapiens) (UniProt P35968); assay: BSK_4H_VEGFRII: BioMAP Diversity Plus: 4H Assay for Vascular endothelial growth factor receptor 2 (VEGFR2) Biomarker Activity (AID 2283031); settings: primary human endothelial cells (HUVEC); actives raise or lower the signal
Description: BSK_4H is a cell-based, multiplexed-readout assay that uses umbilical vein endothelium, a human vascular primary cell, with measurements taken at 24 hours after chemical dosing in a 96-well plate.BSK_4H_VEGFRII is an assay component measured in the BSK_4H assay. It measures VEGFRII antibody related to regulation of gene expression using ELISA technology.Data from the assay component BSK_4H_VEGFRII was analyzed into 1 assay endpoint. This assay endpoint, BSK_4H_VEGFRII, was analyzed with bidirectional fitting relative to DMSO as the negative control and baseline of activity. Using a type of binding reporter, gain or loss-of-signal activity can be used to understand changes in the signaling as they relate to the gene KDR. Furthermore, this assay endpoint can be referred to as a primary readout, because this assay has produced multiple assay endpoints where this one serves a signaling function. To generalize the intended target to other relatable targets, this assay endpoint is annotated to the kinase intended target family, where the subfamily is receptor tyrosine kinase.
The levels of cell surface (or secreted, indicated by the prefix "s") biomarker endpoints were measured by ELISA. Overt cytotoxicity to cells in confluent adherent cultures (all systems other than the BT system) was assessed by measuring total protein levels using sulforhodamine B (SRB) staining in parallel cultures at the time of biomarker measurements, indicated as SRB endpoints. For proliferation assays for adherent cell types, individual cell types are cultured at sub-confluence and relative cell numbers quantified by SRB staining at time points optimized for each system (48 h: 3C and CASM3C systems; 72 h: BT and HDF3CGF systems; 96 h: SAg system). SRB was performed by staining cells with 0.1% SRB after fixation with 10% TCA and reading wells at 560 nm.Viability and proliferation of PBMC (T cells) was quantified by Alamar Blue reduction for the SAg and BT systems. For PBMC viability (referred to as PBMC Cytotoxicity within the assay endpoint names), cells were plated (75,000/well in a 96-well plate) and then chemical samples added for 1 h before addition of activators, SEB and TSST-1 (20 ng/mL final concentration each). Cells were incubated for 90 h. Then, Alamar Blue (20 uL/well) (Invitrogen, Cat DAL1100) was added for 6 h, and the plates were read with a fluorescence microplate reader at 546/580 nm (excitation/emission). For PBMC proliferation, cells were plated and activated as above but incubated for only 16 h prior to addition of Alamar Blue. Plates were read after 6 h.

| Compound | outcome | AC50 |
| --- | --- | --- |
| C[C@]12CC[C@@H]3c4ccc(O)cc4CC[C@H]3[C@@H]1CC[C@H]2O | inactive | – |
| Cc1ncc(CO)c(CO)c1O | inactive | – |
| OC12N=C(c3ccccc3)SC1Cc1cc(Cl)ccc12 (stereo not given) | inactive | – |
| CCCCCCCCOc1ccc(C(=O)c2ccccc2)c(O)c1 | inactive | – |
| O=c1c(-c2ccc(O)cc2)coc2cc(O)cc(O)c12 | inactive | – |
| CC(O)CC(C)(C)O (stereo not given) | inactive | – |
| CCCCCc1ccc(N)cc1 | inactive | – |
| Cc1c2ccccc2c(C)c2c1ccc1ccccc12 | inactive | – |
| CN(C)C(=O)C1(N2CCCCC2)CCN(CC[C@@]2(c3ccc(Cl)c(Cl)c3)CN(C(=O)c3ccccc3)CCO2)CC1 | inactive | – |
| CC[C@H](NC(=O)c1cc(F)ccc1NS(=O)(=O)c1cccc2cccnc12)c1ccccc1 | inactive | – |
| O=C(O)c1ccccc1C(=O)OCc1ccccc1 | inactive | – |
| CCN(CC)C(=O)c1cc(S(=O)(=O)Cc2ccccc2)c(N2CCC(c3ccccc3)CC2)cc1N(CC)CCN(C)C | inactive | – |
| Cc1cc2c(cc1C(F)(F)F)N(C(=O)Nc1ccc(Oc3cccnc3C)nc1)CC2 | inactive | – |
| Cc1cc(F)ccc1-c1cc(N2CC[C@@H](O)[C@H]2CO)ncc1N(C)C(=O)C(C)(C)c1cc(C(F)(F)F)cc(C(F)(F)F)c1 | – | 7.98 µM (active) |
| CCCCOC(=O)c1ccc(O)cc1 | inactive | – |
| CC1(C)NC(=O)N(c2ccc([N+](=O)[O-])c(C(F)(F)F)c2)C1=O | inactive | – |
| CN1C(=O)CC[C@H]1c1cccnc1 | inactive | – |
| COc1cc(C(=O)NC2CCN(C)CC2)ccc1Nc1ncc2c(n1)N(C1CCCC1)CC(F)(F)C(=O)N2C | inactive | – |
| CC[C@@H]1C[C@H](N(Cc2cc(C(F)(F)F)cc(C(F)(F)F)c2)C(C)=O)c2cc(C(F)(F)F)ccc2N1C(=O)OC(C)C | inactive | – |
| c1ccc2n[nH]nc2c1 | inactive | – |

| Compound | outcome | AC50 |
| --- | --- | --- |
| CCCCOC(=O)CC(CC(=O)OCCCC)(OC(C)=O)C(=O)OCCCC | inactive | – |
| Cc1cn([C@H]2C[C@H](N=[N+]=[N-])[C@@H](CO)O2)c(=O)[nH]c1=O | inactive | – |
| CCCCCCCC[Si](OCC)(OCC)OCC | inactive | – |
| O=C1O[C@H]([C@@H](O)CO)C(O)=C1O | inactive | – |
| O=c1ccc2ccccc2o1 | inactive | – |
| O=C=NCCCCCCN=C=O | inactive | – |
| CCCCCCCCCCCCO | – | 34 µM (active) |
| CCN(Cc1cccc(S(=O)(=O)O)c1)c1ccc(C(=C2C=CC(=[N+](CC)Cc3cccc(S(=O)(=O)O)c3)C=C2)c2ccccc2S(=O)(=O)[O-])cc1 | inactive | – |
| CCCC(=O)OCCC(C)C | inactive | – |
| c1ccc2ccccc2c1 | inactive | – |
| O=C(O)Cn1c(=O)n(Cc2ccc(Br)cc2F)c(=O)c2ccc(Cl)cc21 | inactive | – |
| CCN(Cc1cccnc1)C(=O)c1cccc(Cl)c1[C@]1(C)C(=O)N(Cc2ccc(OC)cc2OC)c2ccc(Cl)cc21 | – | 6.81 µM (active) |
| O=C(O)c1ccccc1-n1cc(C(=O)O)c(=O)c2cc(Nc3c(F)cc(F)cc3Cl)c(Cl)cc21 | inactive | – |
| CN(C[C@@H](CC[N+]12CCC(C3CCCCC3)(CC1)CC2)c1ccc(Cl)c(Cl)c1)C(=O)c1cc(C(F)(F)F)cc(C(F)(F)F)c1 | inactive | – |
| Clc1ccccc1C(c1ccccc1)(c1ccccc1)n1ccnc1 | inactive | – |
| CC1=CC(=O)/C(=C(/C)O)C(=O)O1 | inactive | – |
| c1ccc(C[n+]2cccc3ccccc32)cc1 | inactive | – |
| O=C(O)Cc1cc(I)c(Oc2ccc(O)c(I)c2)c(I)c1 | inactive | – |
| CC(=O)N1CCN(c2ccc(OC[C@H]3CO[C@](Cn4ccnc4)(c4ccc(Cl)cc4Cl)O3)cc2)CC1 | inactive | – |
| CO[C@H]1/C=C/O[C@@]2(C)Oc3c(C)c(O)c4c(O)c(c(/C=N/N5CCN(C)CC5)c(O)c4c3C2=O)NC(=O)/C(C)=C\C=C\[C@H](C)[C@H](O)[C@@H](C)[C@@H](O)[C@@H](C)[C@H](OC(C)=O)[C@@H]1C | inactive | – |
